Test results from PubChem BioAssay AID1159580 (chemical genetic matrix, 2015).
In all, about 5,500 compounds went through this assay and about 2,000 (36%) were called active. About 18% were inconclusive and are not listed. No stated cut-off is given here; in the data, active means normalized growth mostly below about 0.91 (no sharp cut-off); inconclusive means no clear call, values can overlap the other calls; inactive means mostly above about 0.92. The list shows a part of the results.

Test: chemical genetic growth profiling, strain panel (AID 1159580);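 further: tested at 20 µM; growth read once vehicle control cultures reached saturation at 30 °C; 1 = growth at the plate median or of vehicle wells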
Conditions: growth OD

Measured: normalized growth

COC(=O)[C@@H]1C(O)CC[C@H]2CN3CCc4c([nH]c5ccccc45)[C@@H]3C[C@@H]21 (some centres not stated)
inactive: S. cerevisiae deletion strains, locus YJR075W, strain HOC1, stronger effect = lower value 0.993 | S. cerevisiae deletion strains, locus YKL009W, strain mrt4, stronger effect = lower value 0.968 | S. cerevisiae deletion strains, locus YKL068W, stronger effect = lower value 0.982 | S. cerevisiae deletion strains, locus YKL085W, strain MDH1 (second series), stronger effect = lower value 0.982 | S. cerevisiae deletion strains, locus YKL085W, strain MDH1, stronger effect = lower value 0.982 | S. cerevisiae deletion strains, locus YKL160W, strain elf1, stronger effect = lower value 1.01 | S. cerevisiae deletion strains, locus YKL190W, strain CNB1, stronger effect = lower value 0.994 | S. cerevisiae deletion strains, locus YKR001C, strain vps1, stronger effect = lower value 0.979 | S. cerevisiae deletion strains, locus YKR026C, strain gcn3, stronger effect = lower value 1.01 | S. cerevisiae deletion strains, locus YKR091W, strain srl3, stronger effect = lower value 1.02 | S. cerevisiae deletion strains, locus YLL001W, strain dnm1, stronger effect = lower value 1.02 | S. cerevisiae deletion strains, locus YLL026W, stronger effect = lower value 1.01 | S. cerevisiae deletion strains, locus YLL041C, strain sdh2, stronger effect = lower value 1.02 | S. cerevisiae deletion strains, locus YLR027C, strain aat2, stronger effect = lower value 1.01 | S. cerevisiae deletion strains, locus YLR039C, strain RIC1, stronger effect = lower value 0.977 | S. cerevisiae deletion strains, locus YLR058C, strain SHM2, stronger effect = lower value 0.988 | S. cerevisiae deletion strains, locus YLR102C, strain apc9, stronger effect = lower value 0.995 | S. cerevisiae deletion strains, locus YLR113W, strain HOG1, stronger effect = lower value 1 | S. cerevisiae deletion strains, locus YLR221C, strain rsa3, stronger effect = lower value 1 | S. cerevisiae deletion strains, locus YLR258W, strain gsy2, stronger effect = lower value 1.01 | S. cerevisiae deletion strains, locus YLR262C, strain YPT6 (second series), stronger effect = lower value 1 | S. cerevisiae deletion strains, locus YLR262C, strain YPT6, stronger effect = lower value 0.962 | S. cerevisiae deletion strains, locus YLR268W, strain sec22, stronger effect = lower value 1.01 | S. cerevisiae deletion strains, locus YLR320W, strain mms22, stronger effect = lower value 1.01 | S. cerevisiae deletion strains, locus YLR330W, strain CHS5, stronger effect = lower value 0.996 | S. cerevisiae deletion strains, locus YLR342W, strain FKS1 (second series), stronger effect = lower value 0.978 | S. cerevisiae deletion strains, locus YLR342W, strain FKS1, stronger effect = lower value 1.01 | S. cerevisiae deletion strains, locus YLR357W, strain rsc2, stronger effect = lower value 1.01 | S. cerevisiae deletion strains, locus YLR370C, strain arc18, stronger effect = lower value 1.02 | S. cerevisiae deletion strains, locus YLR371W, strain rom2, stronger effect = lower value 0.976 | S. cerevisiae deletion strains, locus YLR384C, strain iki3, stronger effect = lower value 1.02 | S. cerevisiae deletion strains, locus YLR418C, strain cdc73, stronger effect = lower value 1.05 | S. cerevisiae deletion strains, locus YML016C, strain PPZ1, stronger effect = lower value 0.983 | S. cerevisiae deletion strains, locus YML032C, strain rad52, stronger effect = lower value 0.971 | S. cerevisiae deletion strains, locus YML120C, strain ndi1, stronger effect = lower value 1.02 | S. cerevisiae deletion strains, locus YML124C, strain tub3, stronger effect = lower value 0.991 | S. cerevisiae deletion strains, locus YMR058W, strain fet3, stronger effect = lower value 1.01 | S. cerevisiae deletion strains, locus YMR078C, strain ctf18, stronger effect = lower value 0.988 | S. cerevisiae deletion strains, locus YMR125W, strain sto1, stronger effect = lower value 1 | S. cerevisiae deletion strains, locus YMR129W, stronger effect = lower value 1.01 | S. cerevisiae deletion strains, locus YMR205C, strain PFK2, stronger effect = lower value 1.03 | S. cerevisiae deletion strains, locus YMR223W, strain ubp8, stronger effect = lower value 0.97 | S. cerevisiae deletion strains, locus YMR231W, strain pep5, stronger effect = lower value 1.01 | S. cerevisiae deletion strains, locus YMR263W, strain SAP30, stronger effect = lower value 0.995 | S. cerevisiae deletion strains, locus YMR307W, strain GAS1, stronger effect = lower value 1 | S. cerevisiae deletion strains, locus YNL067W, strain RPL9B, stronger effect = lower value 1.01 | S. cerevisiae deletion strains, locus YNL071W, strain lat1, stronger effect = lower value 1.02 | S. cerevisiae deletion strains, locus YNL128W, strain TEP1, stronger effect = lower value 1 | S. cerevisiae deletion strains, locus YNL153C, strain GIM3, stronger effect = lower value 1.01 | S. cerevisiae deletion strains, locus YNL183C, strain NPR1, stronger effect = lower value 0.973 | S. cerevisiae deletion strains, locus YNL209W, strain ssb2, stronger effect = lower value 1.01 | S. cerevisiae deletion strains, locus YNL233W, strain BNI4, stronger effect = lower value 1.01 | S. cerevisiae deletion strains, locus YNL248C, strain rpa49, stronger effect = lower value 1.01 | S. cerevisiae deletion strains, locus YNL250W, strain rad50, stronger effect = lower value 0.975 | S. cerevisiae deletion strains, locus YNL271C, strain bni1, stronger effect = lower value 0.987 | S. cerevisiae deletion strains, locus YNL298W, strain CLA4, stronger effect = lower value 0.975 | S. cerevisiae deletion strains, locus YNL307C, strain MCK1, stronger effect = lower value 0.996 | S. cerevisiae deletion strains, locus YNL322C, strain KRE1 (second series), stronger effect = lower value 1.01 | S. cerevisiae deletion strains, locus YNL322C, strain KRE1, stronger effect = lower value 0.99 | S. cerevisiae deletion strains, locus YNR049C, strain mso1, stronger effect = lower value 1.01 | S. cerevisiae deletion strains, locus YNR052C, strain pop2, stronger effect = lower value 0.989 | S. cerevisiae deletion strains, locus YOL006C, strain TOP1, stronger effect = lower value 1.01 | S. cerevisiae deletion strains, locus YOL012C, strain htz1 0.815 | S. cerevisiae deletion strains, locus YOL147C, strain pex11, stronger effect = lower value 0.99 | S. cerevisiae deletion strains, locus YOR001W, strain rrp6, stronger effect = lower value 1.02 | S. cerevisiae deletion strains, locus YOR061W, strain CKA2, stronger effect = lower value 0.996 | S. cerevisiae deletion strains, locus YOR069W, strain VPS5, stronger effect = lower value 0.992 | S. cerevisiae deletion strains, locus YOR070C, strain gyp1, stronger effect = lower value 1.02 | S. cerevisiae deletion strains, locus YOR080W, strain dia2, stronger effect = lower value 1.01 | S. cerevisiae deletion strains, locus YOR083W, strain WHI5, stronger effect = lower value 1 | S. cerevisiae deletion strains, locus YOR106W, strain vam3, stronger effect = lower value 0.997 | S. cerevisiae deletion strains, locus YOR136W, strain idh2, stronger effect = lower value 0.99 | S. cerevisiae deletion strains, locus YOR144C, strain elg1, stronger effect = lower value 0.983 | S. cerevisiae deletion strains, locus YOR184W, strain ser1, stronger effect = lower value 0.981 | S. cerevisiae deletion strains, locus YOR231W, strain MKK1, stronger effect = lower value 1.02 | S. cerevisiae deletion strains, locus YOR265W, strain rbl2, stronger effect = lower value 0.998 | S. cerevisiae deletion strains, locus YOR270C, strain vph1, stronger effect = lower value 1 | S. cerevisiae deletion strains, locus YOR290C, strain snf2, stronger effect = lower value 0.971 | S. cerevisiae deletion strains, locus YOR316C, strain cot1, stronger effect = lower value 0.981 | S. cerevisiae deletion strains, locus YPL051W, strain arl3, stronger effect = lower value 0.995 | S. cerevisiae deletion strains, locus YPL055C, strain LGE1, stronger effect = lower value 1.01 | S. cerevisiae deletion strains, locus YPL078C, strain atp4, stronger effect = lower value 1.03 | S. cerevisiae deletion strains, locus YPL106C, strain sse1, stronger effect = lower value 1 | S. cerevisiae deletion strains, locus YPL240C, strain hsp82, stronger effect = lower value 1.01 | S. cerevisiae deletion strains, locus YPL241C, strain CIN2, stronger effect = lower value 0.99 | S. cerevisiae deletion strains, locus YPL256C, strain CLN2, stronger effect = lower value 1 | S. cerevisiae deletion strains, locus YPR119W, strain clb2, stronger effect = lower value 0.994 | S. cerevisiae deletion strains, locus YPR141C, strain kar3, stronger effect = lower value 0.981 | S. cerevisiae deletion strains, locus YPR163C, strain tif3, stronger effect = lower value 0.988 | S. cerevisiae deletion strains, locus YPR167C, strain met16, stronger effect = lower value 0.994 | S. cerevisiae deletion strains, strain wtn01, stronger effect = lower value 0.995 | S. cerevisiae strains, strain wild type, stronger effect = lower value 0.998
